{"source": "paper PMC11995724", "about": "“Antibiotic target discovery by integrated phenotypic and activity-based profiling of electrophilic fragments” (Cell chemical biology, 2025)", "note": "Out of some 3,200 compounds screened, about 110 (3.4%) showed an effect of 50% or more. The entries come from a sample that favours strong results as a whole."}
{"system": "T1, V. cholerae SAD30", "T1 construct": "SAD30", "set-up": "species or system S. aureus MSSA476 (TSB) or V. cholerae SAD30 (LB); 384-well bacterial growth screen at 25 uM, OD600 relative to DMSO control", "details": "relative growth, OD600, LB; 25 µM; inhibitor", "units": {"% of control remaining": "%"}}
{"smiles": "O=C(CCl)c1ccc2[nH]c(=O)[nH]c2c1", "note": "[10-I14, 5-(2-chloroacetyl)-2,3-dihydro-1H-1,3-benzodiazol-2-one]", "% of control remaining": 105.513}
{"smiles": "O=C1C=CC(=O)N1c1ccc(OC(F)(F)F)cc1", "note": "[10-J19, 1-[4-(trifluoromethoxy)phenyl]-2,5-dihydro-1H-pyrrole-2,5-dione]", "% of control remaining": 30.0799}
{"smiles": "C[C@H]1CN(C(=O)CCl)CCN1C(=O)c1cscn1", "note": "[5-L05, 2-chloro-1-[(3S)-3-methyl-4-(1,3-thiazole-4-carbonyl)piperazin-1-yl]ethan-1-one]", "% of control remaining": 86.0775}
{"smiles": "COc1ccc(NC(=O)c2ccccc2NC(=O)CCl)cc1", "note": "[4-L05, 2-(2-chloroacetamido)-N-(4-methoxyphenyl)benzamide]", "% of control remaining": 109.209}
{"smiles": "O=C(CCl)c1ccccn1", "note": "[10-J03, 2-chloro-1-(pyridin-2-yl)ethan-1-one]", "% of control remaining": 0}
{"smiles": "Cn1cc(C(=O)CCl)cc1C(N)=O", "note": "[10-J06, 4-(2-chloroacetyl)-1-methyl-1H-pyrrole-2-carboxamide]", "% of control remaining": 97.5648}
{"smiles": "CC(Cl)C(=O)NCc1ccon1", "note": "(stereo not shown) [7-I13, 2-chloro-N-[(1,2-oxazol-3-yl)methyl]propanamide]", "% of control remaining": 79.9604}
{"smiles": "O=C(CCl)Nc1ccc(Cl)c(S(=O)(=O)N2CCCCC2)c1", "note": "[4-P14, 2-chloro-N-[4-chloro-3-(piperidine-1-sulfonyl)phenyl]acetamide]", "% of control remaining": 110.589}
{"smiles": "CC(=O)N1c2ccc(C(=O)CCl)cc2CC1C", "note": "(stereo not drawn) [10-I20, 1-(1-acetyl-2-methyl-2,3-dihydro-1H-indol-5-yl)-2-chloroethan-1-one]", "% of control remaining": 84.473}
{"smiles": "COc1ccccc1CNC(=O)C(C)Cl", "note": "(stereo not shown) [5-M21, 2-chloro-N-[(2-methoxyphenyl)methyl]propanamide]", "% of control remaining": 101.376}
{"smiles": "NC(=O)COc1ccc(C(=O)CCl)cc1", "note": "[10-M07, 2-[4-(2-chloroacetyl)phenoxy]acetamide]", "% of control remaining": 49.25}
{"smiles": "O=C(CCl)Cc1cccc(Cl)c1", "note": "[10-E17, 1-chloro-3-(3-chlorophenyl)propan-2-one]", "% of control remaining": 7.481}
{"smiles": "N#Cc1ccc(N2C(=O)C=CC2=O)cc1", "note": "[10-B09, 4-(2,5-dioxo-2,5-dihydro-1H-pyrrol-1-yl)benzonitrile]", "% of control remaining": 24.9367}
{"smiles": "CC(Cl)C(=O)Nc1cccc(Cl)c1", "note": "(stereo not drawn) [5-H22, 2-chloro-N-(3-chlorophenyl)propanamide]", "% of control remaining": 106.42}
{"smiles": "NC(=O)Nc1ccc(C(=O)CCl)cc1", "note": "[10-J07, [4-(2-chloroacetyl)phenyl]urea]", "% of control remaining": 65.4588}
{"smiles": "CC(C)NC(=O)C(C#N)=Cc1ccc(Cl)cc1", "note": "[9-C09, 3-(4-chlorophenyl)-2-cyano-N-(propan-2-yl)prop-2-enamide]", "% of control remaining": 85.3161}
{"smiles": "C=CC(=O)Nc1cc(CC(C)(C)C)no1", "note": "[1-I19, N-[3-(2,2-dimethylpropyl)-1,2-oxazol-5-yl]prop-2-enamide]", "% of control remaining": 92.9746}
{"smiles": "Cc1cc(C=C(C#N)C(=O)Nc2nccs2)cc(C)c1O", "note": "[9-D13, 2-cyano-3-(4-hydroxy-3,5-dimethylphenyl)-N-(1,3-thiazol-2-yl)prop-2-enamide]", "% of control remaining": 84.7723}
{"smiles": "CC(C)(C)c1ccc(CC(=O)CCl)cc1", "note": "[10-G19, 1-(4-tert-butylphenyl)-3-chloropropan-2-one]", "% of control remaining": 116.579}
{"smiles": "CC(Cl)C(=O)NCc1cc(-c2ccccc2)on1", "note": "(stereo not shown) [7-A13, 2-chloro-N-[(5-phenyl-1,2-oxazol-3-yl)methyl]propanamide]", "% of control remaining": 82.868}
{"smiles": "Cc1ccc(NC(=O)CCl)c([N+](=O)[O-])c1", "note": "[4-A07, 2-chloro-N-(4-methyl-2-nitrophenyl)acetamide]", "% of control remaining": 105.068}
{"smiles": "Cc1ccc(NC(=O)N2CCSSCC2)c(C)c1", "note": "[10-F11, N-(2,4-dimethylphenyl)-1,2,5-dithiazepane-5-carboxamide]", "% of control remaining": 95.0711}
{"smiles": "COC(=O)c1ccccc1NC(=O)CCl", "note": "[5-B12, methyl 2-(2-chloroacetamido)benzoate]", "% of control remaining": 89.6081}
{"smiles": "O=C(CCl)Cc1ccc(C(F)(F)F)cc1", "note": "[10-C19, 1-chloro-3-[4-(trifluoromethyl)phenyl]propan-2-one]", "% of control remaining": 79.6415}
{"smiles": "CC(NC(=O)C(C#N)=Cc1ccco1)c1cccc(-n2cccn2)c1", "note": "(stereo not shown) [9-J04, 2-cyano-3-(furan-2-yl)-N-{1-[3-(1H-pyrazol-1-yl)phenyl]ethyl}prop-2-enamide]", "% of control remaining": 81.5092}
{"smiles": "Cc1ccccc1N1C(=O)CSC1=C(C#N)C(=O)N1CCCCC1", "note": "[8-B12, 2-[3-(2-methylphenyl)-4-oxo-1,3-thiazolidin-2-ylidene]-3-oxo-3-(piperidin-1-yl)propanenitrile]", "% of control remaining": 78.1101}
{"smiles": "Cc1cc(C(=O)CCl)c(C)c(C)c1C", "note": "[10-I06, 2-chloro-1-(2,3,4,5-tetramethylphenyl)ethan-1-one]", "% of control remaining": 98.9675}
{"smiles": "CCC(NC(=O)CCl)c1ccc(C)cc1", "note": "(stereo not shown) [4-K17, 2-chloro-N-[1-(4-methylphenyl)propyl]acetamide]", "% of control remaining": 97.3043}
{"smiles": "O=C(CCl)c1c[nH]c2ccc(F)cc12", "note": "[10-O11, 2-chloro-1-(5-fluoro-1H-indol-3-yl)ethan-1-one]", "% of control remaining": 23.3781}
{"smiles": "O=C(CCl)Nc1cc(C(F)(F)F)ccc1Cl", "note": "[4-J04, 2-chloro-N-[2-chloro-5-(trifluoromethyl)phenyl]acetamide]", "% of control remaining": 111.106}
{"smiles": "CC(Cl)C(=O)N[C@H]1C[C@H](C)S(=O)(=O)c2sccc21", "note": "(stereo partly drawn) [6-B22, 2-chloro-N-[(2S,4S)-2-methyl-1,1-dioxo-2H,3H,4H-1lambda6-thieno[2,3-b]thiopyran-4-yl]propanamide]", "% of control remaining": 103.289}
{"smiles": "Cc1ccc(CC(=O)CCl)cc1", "note": "[10-O13, 1-chloro-3-(4-methylphenyl)propan-2-one]", "% of control remaining": 100.058}
{"smiles": "C=CC(=O)Nc1c(OC)nc(Cl)nc1OC", "note": "[1-B14, N-(2-chloro-4,6-dimethoxypyrimidin-5-yl)prop-2-enamide]", "% of control remaining": 48.0864}
{"smiles": "O=C(CCl)Cc1c(F)cccc1F", "note": "[10-O15, 1-chloro-3-(2,6-difluorophenyl)propan-2-one]", "% of control remaining": 99.7467}
{"smiles": "CC(C)Cn1c(N)c(C(=O)CCl)c(=O)[nH]c1=O", "note": "[10-F08, 6-amino-5-(2-chloroacetyl)-1-(2-methylpropyl)-1,2,3,4-tetrahydropyrimidine-2,4-dione]", "% of control remaining": 101.305}
{"smiles": "N#CC(=Cc1cc2ccccc2o1)C(=O)NCc1ccco1", "note": "[9-O08, 3-(1-benzofuran-2-yl)-2-cyano-N-[(furan-2-yl)methyl]prop-2-enamide]", "% of control remaining": 80.4215}
{"smiles": "Cc1ccc(NC(=O)C2(CNC(=O)C(C)Cl)CCCC2)cc1C", "note": "(stereo not shown) [7-J13, 1-[(2-chloropropanamido)methyl]-N-(3,4-dimethylphenyl)cyclopentane-1-carboxamide]", "% of control remaining": 74.8059}
{"smiles": "O=C1C=CC(=O)N1c1ccc(F)c(Cl)c1", "note": "[10-D15, 1-(3-chloro-4-fluorophenyl)-2,5-dihydro-1H-pyrrole-2,5-dione]", "% of control remaining": 25.716}
{"smiles": "CC(Cl)C(=O)NCc1csc2ccccc12", "note": "(stereo not drawn) [7-C11, N-[(1-benzothiophen-3-yl)methyl]-2-chloropropanamide]", "% of control remaining": 69.5192}
{"smiles": "N#CC(=Cc1ccccc1Cl)C(=O)Nc1cccc2ncccc12", "note": "[8-C15, 3-(2-chlorophenyl)-2-cyano-N-(quinolin-5-yl)prop-2-enamide]", "% of control remaining": 75.9347}
{"smiles": "O=C1C=CC(=O)N1c1cccc(O)c1", "note": "[10-O07, 1-(3-hydroxyphenyl)-2,5-dihydro-1H-pyrrole-2,5-dione]", "% of control remaining": 26.4952}
{"smiles": "C#CCN1C(=O)C=CC1=O", "note": "[10-F09, 1-(prop-2-yn-1-yl)-2,5-dihydro-1H-pyrrole-2,5-dione]", "% of control remaining": 15.1179}
{"smiles": "COc1ccc(OC)c(NC(=O)CCl)c1", "note": "[6-O04, 2-chloro-N-(2,5-dimethoxyphenyl)acetamide]", "% of control remaining": 96.0091}
{"smiles": "C=CC(=O)N(Cc1cn2ccccc2n1)C1CC1", "note": "[3-J21, N-cyclopropyl-N-({imidazo[1,2-a]pyridin-2-yl}methyl)prop-2-enamide]", "% of control remaining": 90.3253}
{"smiles": "COc1ccc2c(c1)OCCN(C(=O)C(C)Cl)C2", "note": "(stereo not shown) [7-E04, 2-chloro-1-(8-methoxy-2,3,4,5-tetrahydro-1,4-benzoxazepin-4-yl)propan-1-one]", "% of control remaining": 86.04}
{"smiles": "Cc1cc(C)c(C(=O)CCl)c(C)c1", "note": "[10-C08, 2-chloro-1-(2,4,6-trimethylphenyl)ethan-1-one]", "% of control remaining": 98.9675}
{"smiles": "C=CC(=O)NCc1nc2ccccc2n1C1CC1", "note": "[2-N03, N-[(1-cyclopropyl-1H-1,3-benzodiazol-2-yl)methyl]prop-2-enamide]", "% of control remaining": 105.172}
{"smiles": "CC(C)NC(=O)C(C#N)=Cc1cccs1", "note": "[8-H15, 2-cyano-N-(propan-2-yl)-3-(thiophen-2-yl)prop-2-enamide]", "% of control remaining": 71.0401}
{"smiles": "CC1(C)C(=O)Nc2ccc(C(=O)CCl)cc21", "note": "[10-N21, 5-(2-chloroacetyl)-3,3-dimethyl-2,3-dihydro-1H-indol-2-one]", "% of control remaining": 35.0672}
